Each structure is given as a SMILES string. Activity calls are given as the source filed them.

Among the data in PubChem BioAssay are composite z-score and z-score values, retold here.

Assay [1] relates to PRMT1 (protein arginine N-methyltransferase 1). Put plainly: PRMT1 binders on small-molecule microarrays, primary screen, biochemical, small-molecule microarray, 635 nm fluorescence (AID 1088).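 Also: binding of Prmt1 protein to compounds spotted on small-molecule microarray slides.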 The settings on record: small-molecule microarray binding, higher = more signal.
Assay [2] can be described thus: yeast growth modulation, basal conditions, primary screen, YJM789 clinical isolate, OD600, 24 h (AID 1089).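 Also: growth of clinical yeast isolate S. cerevisiae YJM 789 seeded 1000 cells per well; test concentration not given here.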 To be noted: S. cerevisiae YJM789 growth, higher = more signal, called active from +8 up or from −8 down.
A short description of assay [3]: fission yeast growth modulation, primary screen, strain 972, OD600, 24 h, no modulator (AID 1090).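 Also: basal condition with compound alone and no growth modifier present; test concentration not given here.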 The settings on record: S. pombe 972 growth, higher = more signal, called active from +8 up or from −8 down.
The nature of assay [4]: S. cerevisiae growth modulation with rapamycin, primary screen, strain BY4716, OD600, 96 h (AID 1091). Also: test concentration not given here. To be noted: higher = more signal, called active from +8 up or from −8 down.
For assay [5], the target named is Torsin-1A-interacting protein 2 (Homo sapiens) (UniProt Q8NFQ8). The assay is described as follows: LULL1 binders on small-molecule microarray, primary screen, cell lysate, human LULL1 lysate, 635/667 nm fluorescence (AID 1092).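 Also: probe is lysate of COS7 cells overexpressing human LULL1; score merges per-feature 667 nm fluorescence with signal-to-noise.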 The settings on record: hLULL1 lysate binding, 635 nm fluorescence, higher = more signal.
Sequence of Torsin-1A-interacting protein 2 (Homo sapiens) (Q8NFQ8 whole entry, looked up): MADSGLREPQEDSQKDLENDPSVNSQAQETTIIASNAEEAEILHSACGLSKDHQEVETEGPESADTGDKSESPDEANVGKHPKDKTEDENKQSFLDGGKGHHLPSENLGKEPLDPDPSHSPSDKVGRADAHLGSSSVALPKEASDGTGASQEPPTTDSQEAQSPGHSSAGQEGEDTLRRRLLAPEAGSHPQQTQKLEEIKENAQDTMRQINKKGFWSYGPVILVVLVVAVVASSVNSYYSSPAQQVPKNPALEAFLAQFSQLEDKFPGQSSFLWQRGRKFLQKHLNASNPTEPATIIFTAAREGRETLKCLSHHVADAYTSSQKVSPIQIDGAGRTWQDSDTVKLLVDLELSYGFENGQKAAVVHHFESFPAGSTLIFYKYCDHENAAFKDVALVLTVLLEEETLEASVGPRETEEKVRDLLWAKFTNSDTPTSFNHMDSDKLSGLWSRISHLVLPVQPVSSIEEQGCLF
Assay [6] in a line: E. coli growth modulation, two-sided OD650, primary screen, E. coli filamentation project, strain DRC41, 24 h (AID 1093).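 Also: MC1000 strain lacking acrAB efflux and sulA so SOS filamentation is blocked; test concentration not given here.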 To be noted: OD650, 24 h, higher = more signal, called active from +8 up or from −8 down.
A short description of assay [7]: small-molecule microarray binders of probe aLefty2, primary screen, biochemical, biotinylated probe, 635/667 nm fluorescence (AID 1094).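 Also: score merges spot fluorescence near 667 nm with spot signal-to-noise ratio.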 The settings on record: higher = more signal.
Assay [8] has as its system Noggin (protein binding on small-molecule microarray). The assay is described as follows: Noggin binders on small-molecule microarray, primary screen, biochemical, 635/667 nm fluorescence (AID 1095).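 Also: score merges 667 nm feature fluorescence with signal to noise over triplicate slides.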 To be noted: 635 nm fluorescence, higher = more signal.
The target in assay [9] is Neurogenic locus notch homolog protein 3 (Homo sapiens) (UniProt Q9UM47). Put plainly: NOTCH3 binders on small-molecule microarray, primary screen, biochemical, 635/667 nm fluorescence (AID 1096). To be noted: NOTCH3 binding, 635 nm fluorescence, higher = more signal.
Sequence of Neurogenic locus notch homolog protein 3 (Homo sapiens) (Q9UM47 whole entry, looked up): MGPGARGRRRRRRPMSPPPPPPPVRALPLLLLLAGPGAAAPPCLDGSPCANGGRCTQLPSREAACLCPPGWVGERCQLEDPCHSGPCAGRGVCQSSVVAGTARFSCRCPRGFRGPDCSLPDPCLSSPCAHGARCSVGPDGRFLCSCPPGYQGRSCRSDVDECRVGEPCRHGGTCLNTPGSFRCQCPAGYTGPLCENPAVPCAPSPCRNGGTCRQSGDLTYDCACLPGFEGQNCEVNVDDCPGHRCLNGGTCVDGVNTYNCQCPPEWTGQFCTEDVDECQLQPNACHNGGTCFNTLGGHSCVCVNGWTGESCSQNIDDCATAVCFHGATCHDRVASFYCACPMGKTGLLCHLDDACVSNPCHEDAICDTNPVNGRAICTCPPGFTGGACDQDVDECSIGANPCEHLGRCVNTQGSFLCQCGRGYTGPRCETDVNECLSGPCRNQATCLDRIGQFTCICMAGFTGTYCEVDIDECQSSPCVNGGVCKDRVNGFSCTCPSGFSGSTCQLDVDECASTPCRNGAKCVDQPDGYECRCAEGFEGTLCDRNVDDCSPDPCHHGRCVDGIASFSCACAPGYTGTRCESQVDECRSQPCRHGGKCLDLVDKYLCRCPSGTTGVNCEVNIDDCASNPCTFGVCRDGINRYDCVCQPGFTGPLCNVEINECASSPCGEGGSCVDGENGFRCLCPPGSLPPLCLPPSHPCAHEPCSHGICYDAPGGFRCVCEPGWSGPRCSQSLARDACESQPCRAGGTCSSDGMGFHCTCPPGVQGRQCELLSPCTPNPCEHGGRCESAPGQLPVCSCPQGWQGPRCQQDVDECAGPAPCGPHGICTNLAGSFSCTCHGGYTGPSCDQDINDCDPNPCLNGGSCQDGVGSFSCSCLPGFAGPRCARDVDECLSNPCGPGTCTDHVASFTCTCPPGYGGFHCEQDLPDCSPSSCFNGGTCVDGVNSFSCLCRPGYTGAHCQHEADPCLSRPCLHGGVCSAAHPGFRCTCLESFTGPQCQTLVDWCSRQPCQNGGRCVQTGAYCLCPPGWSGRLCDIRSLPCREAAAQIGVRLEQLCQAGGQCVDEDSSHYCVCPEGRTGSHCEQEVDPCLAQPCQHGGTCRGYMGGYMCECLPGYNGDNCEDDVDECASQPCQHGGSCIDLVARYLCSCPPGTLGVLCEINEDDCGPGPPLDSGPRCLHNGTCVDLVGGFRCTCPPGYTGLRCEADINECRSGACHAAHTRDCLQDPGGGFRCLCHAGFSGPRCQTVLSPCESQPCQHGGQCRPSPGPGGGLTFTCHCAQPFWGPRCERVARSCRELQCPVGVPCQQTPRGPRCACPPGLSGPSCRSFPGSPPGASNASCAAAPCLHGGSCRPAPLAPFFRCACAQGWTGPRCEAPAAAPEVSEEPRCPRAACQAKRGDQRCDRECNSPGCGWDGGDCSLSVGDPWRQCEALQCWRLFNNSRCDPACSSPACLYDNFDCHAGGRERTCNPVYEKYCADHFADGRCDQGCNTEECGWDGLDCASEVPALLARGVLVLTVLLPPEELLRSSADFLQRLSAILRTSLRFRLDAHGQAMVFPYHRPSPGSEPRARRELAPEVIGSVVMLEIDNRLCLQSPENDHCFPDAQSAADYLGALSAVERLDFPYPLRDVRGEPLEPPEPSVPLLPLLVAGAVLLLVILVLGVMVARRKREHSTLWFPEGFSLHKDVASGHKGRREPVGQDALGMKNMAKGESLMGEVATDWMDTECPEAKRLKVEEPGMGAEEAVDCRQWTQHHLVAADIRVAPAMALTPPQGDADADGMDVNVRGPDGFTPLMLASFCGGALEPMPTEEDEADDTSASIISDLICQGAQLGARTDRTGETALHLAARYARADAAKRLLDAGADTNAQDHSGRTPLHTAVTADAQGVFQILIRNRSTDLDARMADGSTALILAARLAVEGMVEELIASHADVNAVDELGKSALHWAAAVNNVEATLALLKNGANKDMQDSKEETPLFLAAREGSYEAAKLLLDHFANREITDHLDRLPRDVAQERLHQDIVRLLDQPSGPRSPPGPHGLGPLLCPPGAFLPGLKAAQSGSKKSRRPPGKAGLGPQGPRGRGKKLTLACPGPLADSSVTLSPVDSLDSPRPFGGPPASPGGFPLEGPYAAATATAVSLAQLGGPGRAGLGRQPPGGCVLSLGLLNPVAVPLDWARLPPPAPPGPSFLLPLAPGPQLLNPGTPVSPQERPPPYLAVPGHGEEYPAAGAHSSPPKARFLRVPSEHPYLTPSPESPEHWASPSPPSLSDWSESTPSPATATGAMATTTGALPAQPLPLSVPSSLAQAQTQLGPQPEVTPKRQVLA
Assay [10] in a line: small-molecule microarray binders of probe aEGFR, primary screen, biochemical, biotinylated probe, 635/667 nm fluorescence (AID 1097).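 Also: probe is a biotinylated anti-EGFR antibody binding compounds printed on slides; score combines fluorescence near 667 nm and signal to noise of each spot.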 To be noted: higher = more signal.
Assay [11] deals with Plasmodium falciparum Sir2 (PF13_0152, Sir2A). The assay is described as follows: pfSir2 binders on small-molecule microarrays, primary screen, biochemical, small-molecule microarray, 635 nm fluorescence (AID 1098).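 Also: score merges spot fluorescence intensity with its signal-to-noise ratio.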 The settings on record: small-molecule microarray binding, fluorescence 635 nm; higher = more signal.
A short description of assay [12]: small-molecule microarray binders of probe aDKK1, primary screen, biochemical, biotinylated probe, 635/667 nm fluorescence (AID 1099).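 Also: score merges 667nm spot fluorescence with signal to noise across triplicate slides; reference of the scale not given here.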 To be noted: higher = more signal.
Assay [13] can be described thus: small-molecule microarray binders of probe aCHRDL2, primary screen, biochemical, biotinylated probe, 635/667 nm fluorescence (AID 1100). The settings on record: higher = more signal.
Assay [14] is described as follows: splicing luciferase reporter signal modulators, primary screen, spliceosome inhibition project, cell-based, HEK293, splice +/- reporter (AID 1101).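 Also: HEK293 cells carrying a splicing-competent luciferase reporter gene; test concentration not given here.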 The settings on record: luminescence, 24 h, higher = more signal, called active from +8 up or from −8 down. (In general: A reporter such as luciferase makes a cellular process visible.)
Assay [15] has as its target Fibroblast growth factor 10 (Homo sapiens) (UniProt O15520). The assay is described as follows: FGF10 binders on small-molecule microarrays, primary screen, biochemical, small-molecule microarray, 635 nm fluorescence (AID 1102). To be noted: FGF10 binding, fluorescence 635 nm, higher = more signal.
Assay [16] concerns glycogen synthase kinase-3 (GSK3A per assay name; protocol says GSK3B). Put plainly: GSK3 binders on small-molecule microarrays, primary screen, biochemical, small-molecule microarray, 635 nm fluorescence, GSK3A (AID 1103). Also: the record names both GSK3A and GSK3B. The settings on record: small-molecule microarray binding, fluorescence 635 nm; higher = more signal.
Assay [17] addresses Epidermal growth factor receptor (Homo sapiens) (UniProt P00533). Put plainly: EGFR binders on small-molecule microarrays, primary screen, biochemical, small-molecule microarray, 635 nm fluorescence (AID 1104).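 Also: score merges 667 nm emission intensity with spot signal to noise over triplicate slides.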 To be noted: EGFR binding, higher = more signal.
Assay [18] has as its target Follistatin-related protein 3 (Homo sapiens) (UniProt O95633). The assay is described as follows: FSTL3 binders on small-molecule microarrays, primary screen, biochemical, small-molecule microarray, 635 nm fluorescence (AID 1105).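 Also: score merges emission near 667 nm and signal to noise per printed spot across three slides.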 To be noted: FSTL3 binding, higher = more signal.
Assay [19] deals with Dickkopf-related protein 1 (Homo sapiens) (UniProt O94907). The assay is described as follows: DKK1 binders on small-molecule microarrays, primary screen, biochemical, small-molecule microarray, 635 nm fluorescence scan (AID 1106).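 Also: score merges emission near 667 nm with signal to noise over three replicate slides.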 The settings on record: DKK1 binding, higher = more signal.
Sequence of Dickkopf-related protein 1 (Homo sapiens) (O94907 whole entry, looked up): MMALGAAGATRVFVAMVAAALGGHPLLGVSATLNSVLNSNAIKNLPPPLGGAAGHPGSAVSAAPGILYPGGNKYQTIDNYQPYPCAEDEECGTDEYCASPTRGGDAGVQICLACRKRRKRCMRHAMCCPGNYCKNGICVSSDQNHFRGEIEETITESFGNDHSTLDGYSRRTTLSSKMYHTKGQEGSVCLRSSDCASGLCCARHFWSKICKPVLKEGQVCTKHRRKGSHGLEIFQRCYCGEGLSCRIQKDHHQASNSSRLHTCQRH
The subject of assay [20] is Inhibin beta A chain (activin A). Put plainly: INHBA (activin A) binders on microarrays, primary screen, biochemical, small-molecule microarray, 635 nm fluorescence scan (AID 1107).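 Also: mouse activin A protein probed at 4.33 µg/mL on printed slides; score merges bound-protein fluorescence near 667 nm with spot signal-to-noise.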 To be noted: small-molecule microarray binding, higher = more signal.

Sequence of Fibroblast growth factor 10 (Homo sapiens) (O15520 whole entry, looked up): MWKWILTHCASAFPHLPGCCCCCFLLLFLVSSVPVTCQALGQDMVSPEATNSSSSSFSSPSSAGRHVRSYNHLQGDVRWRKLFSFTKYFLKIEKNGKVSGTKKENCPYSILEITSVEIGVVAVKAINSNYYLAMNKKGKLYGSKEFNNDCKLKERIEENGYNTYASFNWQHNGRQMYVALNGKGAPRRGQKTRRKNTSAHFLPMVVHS
Sequence of Epidermal growth factor receptor (Homo sapiens) (P00533 whole entry, looked up): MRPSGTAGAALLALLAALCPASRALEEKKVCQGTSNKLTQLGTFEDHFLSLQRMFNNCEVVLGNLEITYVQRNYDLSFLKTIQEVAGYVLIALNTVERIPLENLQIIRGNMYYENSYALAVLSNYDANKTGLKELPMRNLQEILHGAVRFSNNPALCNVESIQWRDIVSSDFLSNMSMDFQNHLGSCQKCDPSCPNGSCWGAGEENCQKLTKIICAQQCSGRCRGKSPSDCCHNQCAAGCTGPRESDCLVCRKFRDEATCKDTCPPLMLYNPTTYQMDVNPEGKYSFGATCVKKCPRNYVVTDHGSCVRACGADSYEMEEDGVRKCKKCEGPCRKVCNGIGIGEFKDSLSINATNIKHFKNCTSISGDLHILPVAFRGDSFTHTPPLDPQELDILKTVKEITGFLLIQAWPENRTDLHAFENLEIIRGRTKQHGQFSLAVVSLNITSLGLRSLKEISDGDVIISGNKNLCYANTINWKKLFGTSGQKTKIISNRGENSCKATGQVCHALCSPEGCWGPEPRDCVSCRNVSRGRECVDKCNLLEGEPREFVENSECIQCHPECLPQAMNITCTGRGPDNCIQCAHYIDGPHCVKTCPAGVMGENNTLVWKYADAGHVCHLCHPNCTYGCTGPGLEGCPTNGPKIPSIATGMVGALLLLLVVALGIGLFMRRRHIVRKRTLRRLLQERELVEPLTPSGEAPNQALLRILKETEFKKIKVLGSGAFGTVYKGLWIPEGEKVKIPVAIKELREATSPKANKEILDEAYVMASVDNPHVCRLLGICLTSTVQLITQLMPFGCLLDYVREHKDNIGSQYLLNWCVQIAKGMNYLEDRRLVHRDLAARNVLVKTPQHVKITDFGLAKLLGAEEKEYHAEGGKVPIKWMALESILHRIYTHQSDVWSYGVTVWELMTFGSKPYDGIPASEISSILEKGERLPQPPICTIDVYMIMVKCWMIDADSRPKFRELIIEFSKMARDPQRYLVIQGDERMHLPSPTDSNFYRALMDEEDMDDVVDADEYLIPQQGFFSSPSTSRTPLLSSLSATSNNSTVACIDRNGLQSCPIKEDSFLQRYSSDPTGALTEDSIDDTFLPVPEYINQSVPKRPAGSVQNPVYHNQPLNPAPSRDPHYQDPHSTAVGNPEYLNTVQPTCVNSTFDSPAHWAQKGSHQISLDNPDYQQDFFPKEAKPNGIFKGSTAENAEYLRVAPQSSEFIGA
Sequence of Follistatin-related protein 3 (Homo sapiens) (O95633 whole entry, looked up): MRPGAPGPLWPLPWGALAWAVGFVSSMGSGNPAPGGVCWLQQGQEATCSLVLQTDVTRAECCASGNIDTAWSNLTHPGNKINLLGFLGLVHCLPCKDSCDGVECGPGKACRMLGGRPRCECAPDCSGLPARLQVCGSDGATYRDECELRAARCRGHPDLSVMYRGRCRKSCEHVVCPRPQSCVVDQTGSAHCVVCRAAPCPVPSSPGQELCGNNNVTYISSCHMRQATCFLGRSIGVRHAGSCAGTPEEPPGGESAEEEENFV

Take `CCOC(=O)[C@H](CC(C)C)NC(=O)CCC1CC(OC(=O)NCCc2ccc(F)cc2)CC2(CCCC(COC(=O)NCc3ccccc3)O2)O1` (stereo not given in full): the composite z-score was 1.57 in assay [1]; 2.24 in assay [5]; -0.0778 in assay [7]; 1.46 in [8]; 0.828 in [9]; 0.0338 in [10]. The composite z-score was 0.859 in assay [11]; -0.273 in assay [12]; -0.29 in assay [13]; 1.39 in assay [15]; 0.808 in [16]; 0.907 in assay [17]. Besides, the composite z-score in assay [18] was 1.01; in assay [19], 0.89; in assay [20], -0.198. For the same compound, the z-score is -0.341 (inactive) in [2]; -0.265 (inactive) in assay [3]; 0.707 (inactive) in assay [4]; -0.206 (inactive) in assay [6]; -1.19 (inactive) in assay [14].
Turning to `CC(CCN1CCc2nc(-c3ccccc3)c(-c3ccccc3)cc2C1)=NOC[C@@H](C)[C@H](OCc1ccccc1)C(C)C`, the composite z-score in [1] is -0.299; in assay [5], 0.628; in assay [7] it was -0.195; in assay [8] it was -0.179; in assay [9], -2.07; in [10], -0.25. Besides, the composite z-score was 1.42 in assay [11]; -0.215 in assay [12]; 0.213 in assay [13]; -1.3 in assay [15]; -1.52 in assay [16]; -1.15 in assay [17]. Moreover, the composite z-score in assay [18] was -1.76; in assay [19] it was -1.21; in assay [20], 0.166. Also, the z-score was -0.511 (inactive) in assay [2]; -1.17 (inactive) in assay [3]; -3.43 (inactive) in [4]; -0.518 (inactive) in [6]; -0.0457 (inactive) in assay [14].
`COc1cccc([C@H]2Oc3ccc(OC)cc3C(=NO[C@H](C)c3cn([C@@H]4COC[C@H]4O)nn3)[C@@H]2O)c1`: the composite z-score was -0.499 in assay [1]; -0.077 in assay [5]; -0.126 in [7]; -0.427 in assay [8]; -1.34 in assay [9]; -0.267 in [10]. For the same compound, the composite z-score in assay [11] was 0.53; in [12], -0.393; in assay [13] it was -0.381; in [15], -0.481; in assay [16] it was -1.14; in assay [17], -0.0724. Further, the composite z-score in assay [18] was -0.525; in assay [19] it was 0.0385; in assay [20] it was 0.0726. The z-score was 0.0141 (inactive) in assay [2]; 0.874 (inactive) in assay [3]; 0.467 (inactive) in [4]; -0.398 (inactive) in assay [6]; -0.992 (inactive) in assay [14].
For the compound `COC(=O)CC1OC1[C@H](C)[C@@H](OC)C(C)C` (stereo not given in full), the composite z-score in assay [1] is 0.12; in assay [5] it was -0.481; in [7] it was 0.121; in [8], 0.291; in [9], -0.556; in [10], -0.151. The composite z-score in [11] is 0.505; in [12], -0.0977; in [13], -0.111; in [15] it was 0.142; in assay [16] it was -0.792; in assay [17], 0.335. Moreover, the composite z-score in assay [18] stood at 0.0479; in assay [19], 0.82; in [20] it was 1.32. The z-score is -0.132 (inactive) in assay [2]; -4.41 (inactive) in assay [3]; 1.24 (inactive) in [4]; 0.453 (inactive) in assay [6]; 0.743 (inactive) in assay [14].
Take `CCN1C(=O)[C@H]2[C@H]3[C@H](O)[C@H](O)CC(=NO[C@@H]4O[C@H](CO)[C@@H](O)[C@H](O)[C@H]4O)[C@@H]3CC[C@H]2C1=O`: the composite z-score in [1] is -0.685; in assay [5] it was -1.12; in assay [7], -0.132; in assay [8], -0.103; in assay [9], -0.389; in assay [10] it was -0.19. Also, the composite z-score is 0.562 in assay [11]; -0.291 in assay [12]; -0.233 in assay [13]; -0.584 in assay [15]; -1.42 in [16]; -0.831 in assay [17]. The composite z-score in assay [18] was -0.534; in assay [19], -0.0655; in assay [20], 0.613. The z-score in assay [2] was -0.58 (inactive); in assay [3], -0.599 (inactive); in assay [4] it was -0.849 (inactive); in [6] it was 0.103 (inactive); in assay [14], -0.448 (inactive).
